Screen size: about 310,000 compounds; about 14,000 (4.5%) showed an effect of 50% or more. Effects have a minus sign here. The sample as a whole holds a higher share of strong results than the screen did.

These results are taken from publication PMC4336329 (PLoS ONE, 2015).
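Further: peak tail current of the secondary pulse compared with the same well before compound.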

The target of the test is human ether-à-go-go-related gene (hERG) potassium channel (human, UniProt Q12809). Briefly: primary screen, population patch clamp on CHO cells stably expressing hERG; higher = less effect of the substance.
Chain of human ether-à-go-go-related gene (hERG) potassium channel (Q12809 whole entry, looked up): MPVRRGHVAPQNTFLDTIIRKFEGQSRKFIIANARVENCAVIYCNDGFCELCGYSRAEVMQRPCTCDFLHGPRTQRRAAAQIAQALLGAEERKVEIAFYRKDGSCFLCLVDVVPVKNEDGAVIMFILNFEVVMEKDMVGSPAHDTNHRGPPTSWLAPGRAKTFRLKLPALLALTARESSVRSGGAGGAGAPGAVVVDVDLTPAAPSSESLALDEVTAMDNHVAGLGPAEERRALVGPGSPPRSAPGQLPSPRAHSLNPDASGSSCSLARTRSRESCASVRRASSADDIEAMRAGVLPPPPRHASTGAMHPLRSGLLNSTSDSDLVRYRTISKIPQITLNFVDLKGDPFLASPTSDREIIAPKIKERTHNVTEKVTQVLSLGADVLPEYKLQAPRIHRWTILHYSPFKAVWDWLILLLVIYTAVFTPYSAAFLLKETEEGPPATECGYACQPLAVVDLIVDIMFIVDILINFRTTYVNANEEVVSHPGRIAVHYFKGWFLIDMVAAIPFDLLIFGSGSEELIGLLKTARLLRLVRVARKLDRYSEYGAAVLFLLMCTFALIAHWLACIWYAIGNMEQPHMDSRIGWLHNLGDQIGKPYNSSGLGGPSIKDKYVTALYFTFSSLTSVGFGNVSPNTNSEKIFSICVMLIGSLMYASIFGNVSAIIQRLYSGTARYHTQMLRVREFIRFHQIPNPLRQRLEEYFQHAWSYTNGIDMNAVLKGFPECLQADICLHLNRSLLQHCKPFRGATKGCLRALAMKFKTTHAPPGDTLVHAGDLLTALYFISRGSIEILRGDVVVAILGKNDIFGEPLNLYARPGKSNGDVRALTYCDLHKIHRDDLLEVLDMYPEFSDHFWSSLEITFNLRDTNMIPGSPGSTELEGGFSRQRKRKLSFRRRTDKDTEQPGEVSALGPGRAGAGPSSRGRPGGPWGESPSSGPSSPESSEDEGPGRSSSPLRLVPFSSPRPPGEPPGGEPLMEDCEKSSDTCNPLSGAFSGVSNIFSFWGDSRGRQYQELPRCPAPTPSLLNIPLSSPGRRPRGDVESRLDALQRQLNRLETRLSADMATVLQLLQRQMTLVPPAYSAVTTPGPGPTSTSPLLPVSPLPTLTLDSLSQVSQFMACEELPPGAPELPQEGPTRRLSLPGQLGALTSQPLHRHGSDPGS
On to `Nn1c(SC/C=C/c2ccccc2)nnc1-c1cccnc1`, for which the “hERG current change (%, negative = inhibition) at 10uM” value turned out to be 23.4%.
Turning to `COc1ccc(S(=O)(=O)N2CCCCC2)cc1NC(=O)CCNC(=O)c1ccccc1Cl`, the “hERG current change (%, negative = inhibition) at 10uM” value is on record as -11%.
To `Cn1c(SCC(=O)N2CCCCCC2)nc2c([nH]c3ccccc32)c1=O` belongs 6.91%; to `Cc1ccc(S(=O)(=O)N(C)c2c(C)ccc(S(=O)(=O)N3CCN(C)CC3)c2C)cc1`, -60.8%; to `CCN(CC)S(=O)(=O)c1ccc(N2CCOCC2)c(NC(=O)Cc2ccccc2)c1`, -36.2%.
To `CCCN(CCC)CCCNC(=O)c1cn(CC)c2ccc(S(=O)(=O)N3CCOCC3)cc2c1=O` belongs 12.8%; to `C/C(=N/Nc1nc(C)cc(C)n1)c1ccc(Br)cc1`, -14.9%; to `CCCCOc1cccc(C(=O)Nc2ccccc2N2CCCC2)c1`, 5.59%.
Regarding `CC1CCN(Cc2c(C(=O)N/N=C/c3cc(Br)ccc3O)nnn2-c2nonc2N)CC1`, the “hERG current change (%, negative = inhibition) at 10uM” value is reported as 19.9%.
Then `O=C(CCC1CCCC1)N1CCN(C(=O)COc2ccccc2)CC1`, with -28.8%.
To `COc1ccccc1CNC(=O)C1CCN(c2nc3ccccc3o2)CC1` belongs -9.09%; to `O=C(C1CCC1)N1CCN(S(=O)(=O)c2ccc(F)cc2)CC1`, 11.4%; to `CC1CC(C)CN(CCCNC(=O)CN2C(=O)CSc3ccc(S(=O)(=O)N4CCOCC4)cc32)C1` (stereo not shown), 15.8%.
Take `CCCCNC(=O)CC1NCCNC1=O` (stereo not shown): the “hERG current change (%, negative = inhibition) at 10uM” value is recorded as 22%.
Take `O=C(CSc1nc2c(sc3ccccc32)c(=O)n1Cc1ccco1)NCC1CCCO1` (stereo not shown): the “hERG current change (%, negative = inhibition) at 10uM” value is on record as -13.9%.
As for `Cc1nc(C(C)N(C)Cc2c(C(=O)N3CCCCC3)nc3c(C)cccn23)c(C)s1` (stereo not shown), the “hERG current change (%, negative = inhibition) at 10uM” value is recorded as -22.7%.
As to `CCOC(=O)c1oc2ccccc2c1CN1CCN(C)CC1.Cl`, the “hERG current change (%, negative = inhibition) at 10uM” value was -61.5%.
In the case of `CCOC(=O)C1CCN(C2CCN(Cc3nc(-c4ccccc4)no3)CC2)CC1`, the “hERG current change (%, negative = inhibition) at 10uM” value is -71.5%.
To `COn1c(-c2ccc(Cl)cc2Cl)nc2ncccc21` belongs -1.12%; to `Cc1ccccc1NC(=O)CCN1CCN(C)CC1`, 19.4%; to `Cc1ccc(NC(=O)CCS(=O)(=O)c2cc3c(cc2Cl)NC(=O)CO3)cc1`, -17.4%.
For `CCc1cc2c(=O)nc3n(c2s1)Cc1ccccc1/C3=C(/O)c1cccc([N+](=O)[O-])c1`, the “hERG current change (%, negative = inhibition) at 10uM” value is on record as -4.6%.
With `Cc1c(O)ccc2c(CN3CCN(CCO)CC3)cc(=O)oc12`, the “hERG current change (%, negative = inhibition) at 10uM” value is 3.5%.
To `O=C(c1cccc(S(=O)(=O)N2CCOCC2)c1)N(CCc1ccccc1)Cc1ccccc1` belongs -55.4%; to `Cc1ccc(C(=O)N/C(=C/c2cccs2)C(=O)NCCCn2ccnc2)cc1`, -71.9%.
`CN(C)CCCN1c2ccccc2Sc2ccc(Cl)cc21.Cl`: the “hERG current change (%, negative = inhibition) at 10uM” value is given as -42.2%.
For the compound `CN(C)C(CNC(=O)c1cccc(C(F)(F)F)c1)c1ccco1` (stereo not shown), the “hERG current change (%, negative = inhibition) at 10uM” value is recorded as -11.8%.
Then `Cn1c(=O)c2c(nc(NC3CCCCC3)n2Cc2ccccc2)n(C)c1=O`, with 14.2%.
Then `CCC(C)NC(=O)CSc1nc2ccc(N3CCOCC3)cc2c(=O)n1CCc1ccccc1` (stereo not shown), with 3.14%; and `COc1ccc(CN2CCN(c3ccccc3F)CC2)cc1O`, with -66.5%; and `COc1cc2ncc(S(=O)(=O)c3ccccc3)c(N3CCC4(CC3)OCCO4)c2cc1OC`, with -80.8%.
Then `Cc1cc(=O)n2nc(N3CCC(C(=O)NCc4cccc(Cl)c4)CC3)sc2n1`, with -43.7%; and `Cc1ccc(-n2cc(CNC(C)c3cnn(C)c3)c(-c3ccc(F)cc3)n2)cc1` (stereo not shown), with -40%; and `Cc1cc(C(=O)N2CCN(c3ccc(F)cc3)CC2)on1`, with -14.5%.
`Cc1ccc(NC(=O)C(C)OC(=O)CCNS(=O)(=O)c2ccc(C)cc2)cc1` (stereo not shown): the “hERG current change (%, negative = inhibition) at 10uM” value is given as -16.5%.
Then `COc1ccc(CN2CCCC(C(=O)N3CCc4ccccc4C3)C2)cc1OC` (stereo not shown), with -62%; and `CCCCCCCOC(=O)c1nc(Cl)c(Cl)c(N)c1Cl`, with -4.56%; and `Cc1ccc(SCc2cc(=O)[nH]c(N3CCOCC3)n2)cc1`, with -0.0128%.
As to `COc1ccccc1C(=O)CSc1nccn1C`, the “hERG current change (%, negative = inhibition) at 10uM” value was determined as -11.1%.
Then `Cc1c(C)n(C)c2ccc(C(=O)NCCCN3CCCCC3C)cc12` (stereo not shown), with -19.6%; and `COc1cc(/C=N/NC(=O)CCN2CCCCC2)ccc1O`, with -12%.
As to `CN(Cc1ccccc1)S(=O)(=O)c1ccc(OCC(=O)NCc2ccccn2)cc1`, the “hERG current change (%, negative = inhibition) at 10uM” value was determined as -32.6%.
Then `Cc1ccc(S(=O)(=O)N(C)CC(=O)Nc2ccncc2)cc1`, with -8.2%; and `Cc1nn(CCCC(=O)NC2CCC(C)CC2)c(=O)c2nn(-c3ccccc3)c(C)c12` (stereo not shown), with -5.97%; and `Cc1cccc(OCCOC(=O)C2CCN(S(=O)(=O)c3cccs3)CC2)c1`, with 6.58%.
In the case of `COCCCn1c(SCC(=O)O)nc2cc(OC)c(OC)cc2c1=N`, the “hERG current change (%, negative = inhibition) at 10uM” value was 9.07%.
Consider `CCNc1nc(NC(C)CC)nc(ON=C(C)C)n1` (stereo not shown), for which the “hERG current change (%, negative = inhibition) at 10uM” value is listed as -2.23%.
Take `CC(C)Oc1ccc(C(=O)NC2CCCCC2)cc1`: the “hERG current change (%, negative = inhibition) at 10uM” value was 10.3%.
To `C=CCN(Cc1ccc(Cl)s1)C(=O)CNC(=O)CNC(=O)c1ccc(Cl)cc1Cl` belongs -70.6%; to `O=C(O)c1ccc(NC(=O)c2cccs2)cc1`, 10.1%.
For `CCOc1ccc(S(=O)(=O)N(C)c2ccc(OCC(=O)Nc3nccs3)cc2)cc1`, the “hERG current change (%, negative = inhibition) at 10uM” value came to 10.1%.
To `O=c1c2ccccc2c(-c2ccccc2)nn1-c1ccc(Cl)c(Cl)c1` belongs 13.3%.
